Compounds with a hit are over-represented: about 5.4% of the library has one in this group of screens.
Lassa entry inh – qHTS for Inhibitors of binding or entry into cells for Lassa Virus. Lassa virus pseudotype entry inhibition, cell reporter. 300,000 compounds, 1.2% hits. Potency, µM (highest dose often 37.9 µM), without a hit: top-dose activity change, negative = inhibition, usual class: inhibitors; calls by dose curve; tested in HEK293 cells; also: nearly all actives have a fitted effect of over 50% in size
FMDV inh – High Throughput Screening for Foot and Mouth Disease Virus Antivirals | FMDV antiviral cell-based qHTS | Potency, µM (series often up to 57.9 µM), for inactives: at the highest dose activity change, negative = inhibition, hits mostly inhibitors | 410,000 compounds, 1.2% hits | AID 1159524, 2015; calls by dose curve; tested in HEK293T cells; also: read-out not given here; nearly all actives have a fitted effect of over 45% in size
Vaccinia Venus – qHTS for Stage-Specific Inhibitors of Vaccinia Orthopoxvirus: Venus Reporter Primary qHTS | Vaccinia virus Venus reporter expression, fluorescence | Potency, µM (highest dose often 36.5 µM), for inactives: top-dose activity change, negative = inhibition, actives largely listed as inhibitors | AID 720580, 2013 | 330,000 compounds, 0.46% hits; calls by dose curve; tested in A549 cells; also: nearly all actives have a fitted effect of over 30% in size
VACV mCherry inh – qHTS for Stage-Specific Inhibitors of Vaccinia Orthopoxvirus: mCherry Reporter Primary qHTS | Vaccinia virus mCherry reporter infection, fluorescence | Potency, µM (series often up to 36.5 µM), for inactives: at the highest dose activity change, negative = inhibition, usual class: inhibitors | 310,000 compounds, 0.63% hits; calls by dose curve; tested in A549 cells; also: nearly all actives have a fitted effect of over 35% in size
Marburg entry inh – qHTS for inhibitors of binding or entry into cells for Marburg Virus | AID 540276, 2011 | Potency, µM (titrated, usually from 37.8 µM), without a hit: at the top dose activity change, negative = inhibition, hits mostly inhibitors | 300,000 compounds, 1.8% hits | Marburg virus pseudotyped entry inhibition, cell reporter; calls by dose curve; tested in HEK293 cells
Sm TGR block – qHTS Assay for the Inhibitors of Schistosoma Mansoni Peroxiredoxins; 360,000 compounds, 3% hits; Potency, µM (series often up to 114 µM), inactives show top-dose activity change, negative = inhibition, usual class: inhibitors; AID 485364, 2010; purified TGR, DTNB reduction, TNB absorbance 405 nm; active = well fitted inhibition curve with a large enough effect; inconclusive = small, poorly fitted or top-dose-only effect; inactive = no such curve, though single readings can be large or run the other way; also: nearly all actives have a fitted effect of over 60% in size
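TGR 20 nM + NADPH 100 uM (dispensed conc.), cpd preinc 15 min RT; start with NADPH (500 uM addition) then DTNB (15 mM addition). Kinetic TNB absorbance, 405 nm filter. Four-parameter Hill fit across titration.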
Starred values were filed as active, the others as inactive; i = inactive; ? = inconclusive; . = no result shown; [ ] = remark or other dose. % is scaled to controls: 0 for no effect and ±100 for the full control effect; potency is read from the fitted curve at half-maximal effect.

SMILES | Lassa entry inh | FMDV inh | Vaccinia Venus | VACV mCherry inh | Marburg entry inh | Sm TGR block
Cc1c(C(=O)NCCc2cccnc2)cnn1-c1ncc2c(n1)-c1ccccc1CC2 | . | -10% | -25% | ? | . | .
CNS(=O)(=O)c1cccc(C(=O)OC2CCOC2=O)c1 (centres undefined) | . | -1% | 4% | 10% | ? | 5%
Cc1nnc(SCC(=O)Nc2ccc(-c3nc4ccccc4s3)cc2)s1 | 10µM* | 0% | -8% | i | ? | 1%
Cc1cc(=O)n2nc(N3CCC(C(=O)Nc4c(C)cccc4C)CC3)sc2n1 | 11%[46.1 µM] | -3% | -4% | -9% | 6%[46.1 µM] | -3%
CC(C)OC(=O)c1ccc(S(N)(=O)=O)o1 | -1% | -10% | -11% | -8% | ? | -9%
O=C(CCCn1c(=O)c2cccn2c2ccccc21)NCCc1ccc(Cl)cc1 | ? | -16% | -14% | -9% | . | 0%
Nc1ccc(N(c2ccccc2)c2ccc(N)cc2)cc1 | -17% | ? | 28µM* | ? | ? | -33%
Cc1ccc(-n2nc3c(c2NC(=O)c2ccco2)CS(=O)C3)c(C)c1 (centres undefined) | 17% | -15% | -6% | i | -1% | 40µM*
c1ccc(C(c2ccccc2)N2CCC3(CCNCC3)CC2)cc1 | . | -18% | . | . | . | .
Cc1ccc(C)c(NC(=O)c2cc3ccccc3o2)c1 | . | 55% | . | . | . | 9%
COCCn1c(C)cc(C(=O)CSc2nnnn2C2CCCC2)c1C | 1.3µM* | 13µM* | -7% | i | ? | -27%
O=C(NNc1ccc(F)cc1F)c1cccs1 | . | . | -13% | -9% | . | .
O=C(O)CCCNc1cc(N2CCN(C(=O)c3ccco3)CC2)c2noc3c2c1C(=O)c1ccccc1-3 | -16%[46.1 µM] | 8% | 300% | i | 4%[46.1 µM] | 6.3µM*
O=C(Nc1cccc(-c2nc3ccccc3[nH]2)c1)c1cccc(NC(=O)c2ccco2)c1 | ? | 32µM* | . | . | 13µM* | -16%
COc1cccc(/C=N/Nc2nnc(C)n2N)c1O | 9%[46.1 µM] | -5% | ? | 7.1µM* | ? | -1%
Cc1cc(-c2nc3cc(F)ccc3s2)ccc1N | 2.2µM* | -61% | ? | ? | 7.1µM* | .
CCN(CC)C(=O)[C@H]1C[C@H](CC(=O)NCCCN(C)C)C(=O)N2CCc3c([nH]c4cc(-c5ccco5)ccc34)[C@]12C | . | -6% | -15% | ? | . | .
CC(=O)N(C)c1ccc(N=Nc2ccc3ncccc3c2)cc1 | 10µM* | -15% | -8% | ? | ? | .
CCOC(=O)C[C@@H](C#N)c1cn(C)c2ccccc12 | . | . | . | . | -18% | .
NC(=O)c1cc(-c2ccc(F)cc2)cc(-c2ccncc2)c1N | 10% | . | . | . | . | .
CCN1C(=O)c2cccc3c(S(=O)(=O)NCc4ccco4)ccc1c23 | 1% | 66% | . | . | -24% | 40µM*
COc1ccccc1CN1CCOc2ccc(C(C)(O)COc3ccccc3)cc2C1 (centres undefined) | . | -6% | -10% | -15% | . | .
COCCn1ccc2c(OCC(=O)Nc3cccc(OC)c3)cccc2c1=O | -13%[46.1 µM] | ? | -5% | -8% | . | -1%
CCCc1oc2ccc(NS(=O)(=O)c3ccc(OCC)cc3)cc2c1C(=O)OCC | ? | 33% | -25%[7.34 µM] | -27%[7.34 µM] | -23%[46.1 µM] | 26%
COc1ccccc1S(=O)Cc1ccc(C(=O)NCc2ccccc2Cl)o1 (centres undefined) | . | -19% | -13% | 5% | . | 16µM*
CCOC(=O)C1CCC(CN(Cc2c(Cl)cccc2Cl)S(=O)(=O)c2ccc(F)cc2)CC1 (centres undefined) | ? | -11% | -7% | 3% | . | 6%
O=C1c2ccccc2C(=O)N1CC#CCN1CCN(C(c2ccccc2)c2ccccc2)CC1 | ? | -38% | -29% | -12%[1.46 µM] | -18% | 50µM*
